Measurements: the supplement of paper PMC10849652
The full data set covers some 7,900 targets. This sample favours those with a hit. About 0.6% of all pairs of compound and target were hits. A number with no mark means an inactive call.

Columns and labels:
Test in all cases: log2 fold change, soluble protein after heating vs DMSO (PISA); higher = thermal stabilisation; K562 cells, 10 uM, 30 min; active = over 0.2 and 3.5 SD of the protein, either way, in both replicates (recomputed)
[1] = compound: CC[C@@H]1C(=O)N(C)c2cnc(Nc3ccc(C(=O)NC4CCN(C)CC4)cc3OC)nc2N1C1CCCC1
Outline: (§1)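 Quantification of soluble protein used TMTpro 16plex LC-MS/MS, with channel sums equalised. Samples were the supernatant after 21,000xg for 90 min of pooled aliquots from K562 cells (2×10^6 cells/mL) treated with 10 μM compound for 30 min, heated for 3 min over 48°C-58°C, and extracted in PBS with 0.5% NP-40 at 4°C. Values, from duplicates, describe thermal stability against control samples on a log2 fold-change scale.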

volasertib = compound: CC[C@@H]1C(=O)N(C)c2cnc(Nc3ccc(C(=O)N[C@H]4CC[C@H](N5CCN(CC6CC6)CC5)CC4)cc3OC)nc2N1C(C)C [volasertib]
Outline: as §1

[2] = compound: CC[C@H](C)N1C=C(C2=C(C=C(C=C21)C3=CN=C(C=C3)N4CCNCC4)C(=O)NCC5=C(C=C(NC5=O)C)C)C
Outline: as §1

epoxomicin = compound: CC[C@H](C)[C@@H](C(=O)N[C@@H]([C@@H](C)O)C(=O)N[C@@H](CC(C)C)C(=O)[C@]1(CO1)C)NC(=O)[C@H]([C@@H](C)CC)N(C)C(=O)C [epoxomicin]
Outline: as §1

[3] = compound: CCn1c(C(=O)N(C2CC2)C2CC2)cc2c3c(ncn3C)c(Nc3cc(C)n(C)n3)nc21
Outline: as §1

[4] = compound: CCn1cc(-c2ccnc3[nH]c(-c4cccc(CN(C)C)c4)cc23)c(-c2ccc(NC(=O)N(C)C)cc2)n1
Outline: as §1

[5] = compound: CN(C)CC(=O)Nc1ccc2[nH]c(=O)c3ccccc3c2c1
Outline: as §1

rosiglitazone = compound: CN(CCOC1=CC=C(C=C1)C[C@H]2C(=O)NC(=O)S2)C3=CC=CC=N3 (racemic) [rosiglitazone]
Outline: as §1

[6] = compound: CN1C2=C(C3=C1C(=O)N(N=C3)CC4=CC(=CC=C4)N)SC(=C2)S(=O)C
Outline: as §1

[7] = compound: CN1CCC(CNc2ccc3ncc(-c4cccc(OC(F)(F)F)c4)n3n2)CC1
Outline: as §1

saracatinib = compound: CN1CCN(CCOc2cc(OC3CCOCC3)c3c(Nc4c(Cl)ccc5c4OCO5)ncnc3c2)CC1 [saracatinib]
Outline: as §1

sotrastaurin = compound: CN1CCN(c2nc(C3=C(c4c[nH]c5ccccc45)C(=O)NC3=O)c3ccccc3n2)CC1 [sotrastaurin]
Outline: as §1

alvocidib = compound: CN1CC[C@H](c2c(O)cc(O)c3c(=O)cc(-c4ccccc4Cl)oc23)[C@H](O)C1 [alvocidib]
Outline: as §1

Tubastatin A = compound: CN1CCc2c(c3ccccc3n2Cc2ccc(C(=O)NO)cc2)C1 [Tubastatin A]
Outline: as §1

[8] = compound: CNC(=O)C1=CC=CC=C1NC2=NC(=NC=C2Cl)NC3=C(C=C(C=C3)N4CCOCC4)OC
Outline: as §1

defactinib = compound: CNC(=O)c1ccc(Nc2ncc(C(F)(F)F)c(NCc3nccnc3N(C)S(C)(=O)=O)n2)cc1 [defactinib]
Outline: as §1

rucaparib = compound: CNCc1ccc(-c2[nH]c3cc(F)cc4c3c2CCNC4=O)cc1 [rucaparib]
Outline: as §1

[9] = compound: CNc1nc(-c2ccc3c(N)n[nH]c3c2)cc(N2C[C@@H](C(=O)NC3CCCCC3)CC[C@H]2C)n1
Outline: as §1

encorafenib = compound: COC(=O)N[C@@H](C)CNc1nccc(-c2cn(C(C)C)nc2-c2cc(Cl)cc(NS(C)(=O)=O)c2F)n1 [encorafenib]
Outline: as §1

[10] = compound: COC(=O)[C@H](CCSC)NC(=O)C1=C(C=C(C=C1)NC[C@H](CS)N)C2=CC=CC=C2
Outline: as §1

Sequence of UniProt Q92692 (Q92692 whole entry, looked up): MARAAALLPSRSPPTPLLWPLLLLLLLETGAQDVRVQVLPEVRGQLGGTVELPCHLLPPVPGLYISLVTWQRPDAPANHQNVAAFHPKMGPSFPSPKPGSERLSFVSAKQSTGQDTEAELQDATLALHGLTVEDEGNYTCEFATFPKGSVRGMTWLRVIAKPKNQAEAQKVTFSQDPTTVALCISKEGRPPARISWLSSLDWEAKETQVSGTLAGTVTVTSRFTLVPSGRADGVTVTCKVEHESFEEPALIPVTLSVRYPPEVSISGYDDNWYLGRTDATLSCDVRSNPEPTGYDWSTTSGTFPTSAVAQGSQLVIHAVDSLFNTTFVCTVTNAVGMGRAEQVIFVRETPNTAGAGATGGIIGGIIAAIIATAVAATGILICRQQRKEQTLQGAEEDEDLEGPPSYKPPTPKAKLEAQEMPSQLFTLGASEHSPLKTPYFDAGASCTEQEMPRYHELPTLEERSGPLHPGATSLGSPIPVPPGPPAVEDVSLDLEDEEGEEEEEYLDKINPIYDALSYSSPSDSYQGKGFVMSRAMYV
Sequence of UniProt P22059 (P22059 whole entry, looked up): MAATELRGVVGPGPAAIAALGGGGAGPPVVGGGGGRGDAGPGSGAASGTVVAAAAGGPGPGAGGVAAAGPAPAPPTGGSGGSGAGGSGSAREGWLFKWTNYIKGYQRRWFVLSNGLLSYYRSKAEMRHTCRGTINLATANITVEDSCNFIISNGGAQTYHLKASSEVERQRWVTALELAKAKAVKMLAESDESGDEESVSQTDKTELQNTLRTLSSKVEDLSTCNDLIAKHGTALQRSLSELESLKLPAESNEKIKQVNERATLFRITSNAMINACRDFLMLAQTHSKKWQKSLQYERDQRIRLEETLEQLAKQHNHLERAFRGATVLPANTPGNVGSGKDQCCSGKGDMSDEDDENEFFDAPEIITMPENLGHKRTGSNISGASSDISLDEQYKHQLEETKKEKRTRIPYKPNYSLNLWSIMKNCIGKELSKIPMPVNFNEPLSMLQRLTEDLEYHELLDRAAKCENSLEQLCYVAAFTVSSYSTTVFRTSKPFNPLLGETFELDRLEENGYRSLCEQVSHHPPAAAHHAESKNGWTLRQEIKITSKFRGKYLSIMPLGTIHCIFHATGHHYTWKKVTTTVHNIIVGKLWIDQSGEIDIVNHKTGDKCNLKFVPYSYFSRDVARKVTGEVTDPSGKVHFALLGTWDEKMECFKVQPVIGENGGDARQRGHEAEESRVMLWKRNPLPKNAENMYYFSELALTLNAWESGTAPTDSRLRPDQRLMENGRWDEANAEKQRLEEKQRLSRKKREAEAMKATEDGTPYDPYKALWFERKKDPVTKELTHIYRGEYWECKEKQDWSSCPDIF
Sequence of UniProt Q9BRA0 (Q9BRA0 whole entry, looked up): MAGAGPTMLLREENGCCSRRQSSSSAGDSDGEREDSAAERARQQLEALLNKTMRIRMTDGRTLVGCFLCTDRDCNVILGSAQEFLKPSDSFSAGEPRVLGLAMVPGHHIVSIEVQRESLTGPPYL
Sequence of UniProt Q8NBF2 (Q8NBF2 whole entry, looked up): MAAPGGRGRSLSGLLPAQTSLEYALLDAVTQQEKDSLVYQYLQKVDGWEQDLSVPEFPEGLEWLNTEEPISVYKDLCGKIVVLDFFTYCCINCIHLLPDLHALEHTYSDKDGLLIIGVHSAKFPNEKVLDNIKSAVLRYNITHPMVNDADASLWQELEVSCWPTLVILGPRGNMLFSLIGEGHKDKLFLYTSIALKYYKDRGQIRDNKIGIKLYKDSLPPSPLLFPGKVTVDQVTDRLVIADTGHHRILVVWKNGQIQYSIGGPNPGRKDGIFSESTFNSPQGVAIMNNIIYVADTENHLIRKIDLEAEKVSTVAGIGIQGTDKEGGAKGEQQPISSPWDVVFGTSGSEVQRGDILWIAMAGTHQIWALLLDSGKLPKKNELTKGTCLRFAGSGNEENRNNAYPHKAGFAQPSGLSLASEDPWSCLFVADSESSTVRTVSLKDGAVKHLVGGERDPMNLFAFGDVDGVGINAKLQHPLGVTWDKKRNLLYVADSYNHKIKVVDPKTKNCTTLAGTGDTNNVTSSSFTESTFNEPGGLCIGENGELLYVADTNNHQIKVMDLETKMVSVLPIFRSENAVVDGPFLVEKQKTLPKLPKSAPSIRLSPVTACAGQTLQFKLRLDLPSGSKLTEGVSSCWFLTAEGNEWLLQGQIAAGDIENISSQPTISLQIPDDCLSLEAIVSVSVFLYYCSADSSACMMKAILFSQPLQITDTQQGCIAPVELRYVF
Sequence of UniProt Q9NR45 (Q9NR45 whole entry, looked up): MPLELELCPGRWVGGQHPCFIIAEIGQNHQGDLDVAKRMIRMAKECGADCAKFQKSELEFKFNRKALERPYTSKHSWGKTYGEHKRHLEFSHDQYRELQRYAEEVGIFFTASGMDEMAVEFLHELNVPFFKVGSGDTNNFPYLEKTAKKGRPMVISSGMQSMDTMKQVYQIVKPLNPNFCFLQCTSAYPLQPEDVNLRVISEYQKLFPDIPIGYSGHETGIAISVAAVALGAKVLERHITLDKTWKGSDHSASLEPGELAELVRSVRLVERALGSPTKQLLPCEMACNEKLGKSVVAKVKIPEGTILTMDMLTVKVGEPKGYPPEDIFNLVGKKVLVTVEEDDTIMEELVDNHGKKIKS
Sequence of UniProt Q96BN8 (Q96BN8 whole entry, looked up): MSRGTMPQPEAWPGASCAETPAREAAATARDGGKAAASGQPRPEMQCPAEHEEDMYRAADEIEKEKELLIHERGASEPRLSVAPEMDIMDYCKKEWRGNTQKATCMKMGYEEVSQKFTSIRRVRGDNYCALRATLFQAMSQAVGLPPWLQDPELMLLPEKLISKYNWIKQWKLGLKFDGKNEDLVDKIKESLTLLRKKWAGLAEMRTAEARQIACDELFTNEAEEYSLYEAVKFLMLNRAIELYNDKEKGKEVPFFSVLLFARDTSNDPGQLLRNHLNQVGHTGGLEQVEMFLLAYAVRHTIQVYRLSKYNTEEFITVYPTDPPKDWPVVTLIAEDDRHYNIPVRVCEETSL
Sequence of UniProt Q9H000 (Q9H000 whole entry, looked up): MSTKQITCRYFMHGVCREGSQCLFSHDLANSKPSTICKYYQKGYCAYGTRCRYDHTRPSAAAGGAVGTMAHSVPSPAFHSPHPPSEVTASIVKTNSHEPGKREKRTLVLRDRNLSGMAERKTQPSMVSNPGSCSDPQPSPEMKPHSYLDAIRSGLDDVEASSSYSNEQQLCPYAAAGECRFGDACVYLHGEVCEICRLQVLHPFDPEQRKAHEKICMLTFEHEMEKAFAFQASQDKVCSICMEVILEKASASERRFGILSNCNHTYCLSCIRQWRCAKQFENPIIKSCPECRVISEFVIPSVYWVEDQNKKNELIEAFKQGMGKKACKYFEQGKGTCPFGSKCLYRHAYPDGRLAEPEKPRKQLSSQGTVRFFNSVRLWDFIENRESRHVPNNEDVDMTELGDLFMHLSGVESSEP
Sequence of UniProt Q9ULX3 (Q9ULX3 whole entry, looked up): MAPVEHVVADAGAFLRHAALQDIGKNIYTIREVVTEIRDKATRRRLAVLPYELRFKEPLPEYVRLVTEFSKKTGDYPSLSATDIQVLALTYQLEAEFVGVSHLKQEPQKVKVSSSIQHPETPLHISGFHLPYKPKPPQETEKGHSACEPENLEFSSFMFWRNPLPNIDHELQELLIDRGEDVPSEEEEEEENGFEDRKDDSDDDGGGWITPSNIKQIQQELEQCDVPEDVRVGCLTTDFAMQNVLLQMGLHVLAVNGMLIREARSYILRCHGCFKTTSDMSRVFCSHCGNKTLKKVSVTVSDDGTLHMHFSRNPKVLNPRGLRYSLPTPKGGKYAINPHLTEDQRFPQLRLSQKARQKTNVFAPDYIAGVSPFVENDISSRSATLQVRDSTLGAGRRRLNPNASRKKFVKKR
Sequence of UniProt Q9HBL8 (Q9HBL8 whole entry, looked up): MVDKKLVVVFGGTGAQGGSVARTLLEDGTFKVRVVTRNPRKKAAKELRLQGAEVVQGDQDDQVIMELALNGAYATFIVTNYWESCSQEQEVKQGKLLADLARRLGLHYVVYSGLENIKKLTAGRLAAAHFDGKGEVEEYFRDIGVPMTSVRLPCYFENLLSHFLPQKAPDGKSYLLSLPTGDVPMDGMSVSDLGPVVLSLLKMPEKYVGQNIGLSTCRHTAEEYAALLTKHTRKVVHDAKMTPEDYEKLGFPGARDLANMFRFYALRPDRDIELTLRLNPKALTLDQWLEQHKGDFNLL
Sequence of UniProt O95169 (O95169 whole entry, looked up): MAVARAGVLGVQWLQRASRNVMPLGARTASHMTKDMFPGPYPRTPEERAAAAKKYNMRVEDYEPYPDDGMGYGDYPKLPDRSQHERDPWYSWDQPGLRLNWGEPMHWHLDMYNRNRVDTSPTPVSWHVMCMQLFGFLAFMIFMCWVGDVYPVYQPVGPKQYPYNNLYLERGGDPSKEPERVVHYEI
Sequence of UniProt P40261 (P40261 whole entry, looked up): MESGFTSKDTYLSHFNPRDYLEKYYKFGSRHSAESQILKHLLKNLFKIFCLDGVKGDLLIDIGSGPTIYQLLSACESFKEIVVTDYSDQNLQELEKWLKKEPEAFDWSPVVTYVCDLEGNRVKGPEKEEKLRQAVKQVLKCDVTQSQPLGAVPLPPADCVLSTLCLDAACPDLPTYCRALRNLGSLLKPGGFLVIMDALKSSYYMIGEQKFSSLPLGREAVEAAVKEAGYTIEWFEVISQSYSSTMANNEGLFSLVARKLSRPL

Target | log2 fold change [1] | log2 fold change (volasertib) | log2 fold change [2] | log2 fold change (epoxomicin) | log2 fold change [3] | log2 fold change [4] | log2 fold change [5] | log2 fold change (rosiglitazone) | log2 fold change [6] | log2 fold change [7] | log2 fold change (saracatinib) | log2 fold change (sotrastaurin) | log2 fold change (alvocidib) | log2 fold change (Tubastatin A) | log2 fold change [8] | log2 fold change (defactinib) | log2 fold change (rucaparib) | log2 fold change [9] | log2 fold change (encorafenib) | log2 fold change [10]
OSBP (UniProt P22059) | 0.056 | 0.377 (active) | 0.032 | 0.053 | -0.101 | -0.087 | 0.013 | 0.038 | -0.064 | 0.061 | -0.051 | -0.147 | -0.028 | 0.037 | 0.062 | -0.066 | -0.11 | 0.062 | -0.006 | -0.001
NCAPH (UniProt Q15003) | -0.126 | -0.353 (active) | 0.051 | 0.011 | -0.054 | 0.052 | 0.043 | 0.024 | -0.021 | -0.116 | 0.001 | -0.15 | -0.016 | 0.04 | 0.024 | -0.119 | 0.074 | 0.009 | 0.057 | -0.039
MRPS2 (UniProt Q9Y399) | -0.048 | 0.037 | 0.053 | 0.02 | -0.01 | -0.045 | 0.031 | -0.003 | 0.016 | 0.044 | -0.243 | -0.145 | 0.005 | 0.036 | -0.021 | 0.034 | 0.104 | 0.035 | 0.084 | -0.088
NANS (UniProt Q9NR45) | 0.015 | -0.013 | 0.032 | 0.016 | 0.04 | -0.041 | 0.009 | 0.032 | -0.434 (active) | 0.034 | 0.022 | -0.058 | -0.091 | -0.026 | 0.034 | -0.033 | -0.084 | 0.051 | 0.004 | -0.015
MRPS31 (UniProt Q92665) | 0.056 | 0 | 0.036 | -0.015 | -0.036 | 0.014 | -0.054 | -0.018 | 0 | 0.052 | 0.031 | -0.088 | 0.04 | 0.053 | 0.025 | 0.027 | 0.031 | 0.078 | 0.041 | 0.016
NUP85 (UniProt Q9BW27) | -0.158 | -0.561 (active) | -0.008 | 0.022 | -0.024 | -0.01 | -0.004 | 0.019 | -0.038 | -0.045 | 0.027 | -0.026 | -0.023 | -0.001 | -0.021 | -0.097 | -0.047 | -0.034 | 0.025 | 0.003
NOB1 (UniProt Q9ULX3) | -0.053 | -0.026 | 0.093 | -0.02 | -0.033 | 0.026 | -0.011 | 0.026 | 0.04 | -0.049 | -0.022 | -0.092 | 0 | 0.045 | -0.047 | -0.009 | 0.141 | 0.103 | 0.007 | 0
NAA38 isoform 2 (UniProt Q9BRA0) | -0.045 | -0.017 | -0.025 | 0.029 | 0.265 (active) | -0.127 | -0.026 | 0.017 | -0.095 | 0.064 | -0.02 | 0.009 | -0.108 | 0.081 | -0.044 | -0.101 | 0.023 | 0.044 | 0.022 | -0.058
NHLRC2 (UniProt Q8NBF2) | 0.024 | 0.029 | -0.026 | -0.06 | -0.037 | -0.109 | 0.003 | 0.01 | -0.064 | -0.272 (active) | -0.026 | 0.039 | -0.037 | -0.072 | -0.055 | -0.039 | -0.016 | 0.059 | -0.045 | 0.146
MTOR (UniProt P42345) | -0.131 | -0.305 (active) | 0.04 | -0.021 | -0.05 | -0.073 | 0.036 | 0.058 | 0.017 | -0.286 (active) | -0.076 | 0.088 | -0.101 | 0.002 | -0.005 | -0.09 | 0 | -0.009 | 0.041 | -0.02
MKRN2 (UniProt Q9H000) | -0.08 | -0.633 (active) | 0.106 | -0.068 | -0.064 | 0.193 | 0.126 | 0.063 | 0.152 | 0.082 | -0.203 | -0.024 | -0.002 | 0.177 | -0.08 | -0.049 | 0.258 | 0.007 | 0.109 | -0.005
NMRAL1 (UniProt Q9HBL8) | 0.27 | 0.294 | 0.105 | 0.035 | 0.01 | 0.055 | 0.122 | 0.011 | 0.059 | 0.526 | 0.115 | 0.028 | 0.001 | 0.14 | 0.061 | 0.122 | 0.84 (active) | 0.018 | -0.14 | -0.154
NNMT (UniProt P40261) | 0.003 | -0.197 | 0.023 | 0.039 | 0.017 | -0.068 | -0.042 | 0.007 | -0.025 | -0.152 | -0.041 | 0.01 | -0.087 | -0.081 | 0.016 | 0.004 | -0.078 | 0.021 | -0.021 | 0.038
NDUFB8 (UniProt O95169) | 0.008 | -0.016 | -0.036 | 0.074 | 0.041 | 0.055 | 0.016 | 0.025 | 0 | 0.097 | -0.064 | 0.071 | -0.077 | -0.016 | 0.002 | -0.037 | 0.003 | -0.073 | 0.016 | -0.048
OTULIN (UniProt Q96BN8) | 0.045 | -0.331 | 0.074 | 0.037 | -0.093 | -0.084 | 0.054 | 0.051 | 0.015 | -0.226 | -0.029 | -0.044 | 0.046 | 0.019 | -0.009 | -0.029 | 0.02 | -0.053 | -0.012 | -0.012
NECTIN2 (UniProt Q92692) | 0.071 | 0.029 | -0.003 | 0.02 | 0.018 | -0.044 | -0.028 | -0.023 | -0.063 | 0.138 | 0.021 | 0.047 | -0.044 | -0.013 | -0.056 | -0.013 | -0.051 | 0.049 | -0.024 | 0.063
